# Only some compounds are listed: those with a hit (about 10% of all), similar ones and a draw of the others.
# Sfp inh – qHTS Assay for Inhibitors of Bacillus subtilis Sfp phosphopantetheinyl transferase (PPTase); 4'-phosphopantetheinyl transferase ffp (Bacillus subtilis), Q9F4F7; Biochemical Sfp PPTase activity, qHTS; Potency, µM, inactives show largest response in the series, negative = inhibition, hits mostly inhibitors; hit rate 3.5% among 310,000;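 note: the enzyme is Sfp with the accession as filed and its product quenches rhodamine fluorescence; potency is the fitted concentration of half-maximal effect; 0% = enzyme reaction without inhibitor and -100% = no enzyme wells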
#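 Fluorescence-quenching assay: 15 nM Sfp-PPTase preincubated 15 min at room temperature with compound, then 5 uM rhodamine-CoA and 12.5 uM BHQ-2-labelled YbbR peptide added. Fluorescence (ex 525/em 598 nm) read at start and after 30 min; difference gives rate.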
# PLK1 PBD block – qHTS for Inhibitors of PLK1-PDB (polo-like kinase 1 - polo-box domain): Primary Screen; hit rate 2.8% among 360,000; Potency, µM, for the others: max response, negative = inhibition, hits mostly inhibitors; AID 720504, 2013; Plk1 PBD binding of FITC phosphopeptide, fluorescence polarization; note: potency is the fitted concentration of half-maximal effect; series mostly up to about 57 µM; nearly all actives have a fitted effect of over 65% in size
# MmCpn inh – Inhibitors of TCP-1 ring complex (TRiC) of Methanococcus maripaludis (MmCpn): qHTS. Chaperonin Mm-Cpn (Methanococcus maripaludis). purified Mm-Cpn ATPase, ADP Transcreener TR-FRET. Potency, µM (top dose mostly 76.9 µM), inactives show at the highest dose activity, negative = inhibition, hits mostly inhibitors. hit rate 0.031% among 330,000; note: potency is the fitted concentration of half-maximal effect; nearly all actives have a fitted effect of over 80% in size
#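 Purified archaeal Mm-CPN (25nM final) preincubated 10 min at 37degC with compound, then 10uM ATP for 30 min at 37degC; ADP measured by HTRF Transcreener TR-FRET; buffer 30 mM TRIS pH 7.4, 100mM KCl, 5mM MgCl2, 1mM DTT.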
# G9a block – qHTS Assay for Inhibitors of Histone Lysine Methyltransferase G9a; Histone-lysine N-methyltransferase EHMT2 (Homo sapiens), Q96KQ7; G9a H3K9 monomethylation, AlphaScreen, 2 h; Potency, µM (top dose mostly 102 µM), without a hit: at the top dose activity, negative = inhibition, actives largely listed as inhibitors; hit rate 8.8% among 350,000; AID 504332, 2011; note: potency is the fitted concentration of half-maximal effect; nearly all actives have a fitted effect of over 75% in size
# Target sequence (Q96KQ7 913-1193 limits assumed): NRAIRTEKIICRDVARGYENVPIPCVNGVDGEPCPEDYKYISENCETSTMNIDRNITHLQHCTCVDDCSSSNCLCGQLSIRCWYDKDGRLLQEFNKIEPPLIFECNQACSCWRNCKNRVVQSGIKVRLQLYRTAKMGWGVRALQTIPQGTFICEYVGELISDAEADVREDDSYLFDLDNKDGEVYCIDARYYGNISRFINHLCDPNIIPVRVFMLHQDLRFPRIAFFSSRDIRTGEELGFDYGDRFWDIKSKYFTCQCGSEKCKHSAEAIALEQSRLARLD
#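 G9a (20 nM) was preincubated 15 min with compound, then reacted 2 h at room temperature with 500 nM biotin-H3K9 peptide and 20 µM SAM. Monomethyl-H3K9 detected by AlphaScreen using anti-H3K9me1 antibody.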
# VDR inhibitor – Inhibitors of the vitamin D receptor (VDR): qHTS; Vitamin D3 receptor (Homo sapiens), P11473; VDR-SRC2-3 peptide fluorescence polarization, 2 h; Potency, µM, inactives show max response, negative = inhibition, usual class: inhibitors; hit rate 0.93% among 400,000; note: potency is the fitted concentration of half-maximal effect
# Target sequence (P11473 whole entry, looked up): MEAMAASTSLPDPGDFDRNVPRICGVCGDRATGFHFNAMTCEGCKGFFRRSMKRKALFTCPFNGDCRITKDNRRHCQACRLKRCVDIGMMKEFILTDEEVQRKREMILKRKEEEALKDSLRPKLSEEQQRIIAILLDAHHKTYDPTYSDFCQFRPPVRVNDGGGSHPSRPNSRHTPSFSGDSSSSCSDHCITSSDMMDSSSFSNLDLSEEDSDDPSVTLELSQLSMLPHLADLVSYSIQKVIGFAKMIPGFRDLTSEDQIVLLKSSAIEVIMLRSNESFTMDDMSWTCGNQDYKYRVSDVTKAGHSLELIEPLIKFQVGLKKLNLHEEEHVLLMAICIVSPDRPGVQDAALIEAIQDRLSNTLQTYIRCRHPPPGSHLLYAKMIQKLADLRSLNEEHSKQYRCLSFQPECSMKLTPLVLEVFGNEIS
#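 FP read-out; VDR + SRC2-3 coactivator peptide; 23 nl compound by pintool; 2 h RT incubation; reagents held at 4 deg C, protected from light.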
# CCT modulator – High-Throughput Screening for Modulators of Cytosolic Chaperonin Activity; purified chaperonin ATPase assay, HTRF ADP detection, 30 min; activity change, % (test concentration not listed), hits read low; hit rate 0.3% among 360,000; in the data active = activity change below about -30%
#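 TRiC (40 or 20 nM final, by batch activity) in 30 mM Tris pH 7.4, 100 mM KCl, 5 mM MgCl2, 1 mM DTT was treated with compound at 76 uM single dose, then 10 uM ATP, 30 min at 37 °C. ADP was read by HTRF Transcreener.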
# The depositor's hits bear a star; ? = inconclusive; · = not tested or not shown; ! = not confirmed by another sample; [ ] = another dose, or the depositor's remark. Unless noted, calls come from the whole dose curve; as a rule, active = well fitted curve in the direction sought with a large enough effect; inconclusive = small, poorly fitted or top-dose-only effect, or another doubt; inactive = no such curve, though single readings can be large; an effect the other way counts as inactive or inconclusive. Unless noted, % is set by controls: 0 for no effect and ±100 for the full control effect.
SMILES,Sfp inh,PLK1 PBD block,MmCpn inh,G9a block,VDR inhibitor,CCT modulator
Cc1ccccc1CN1CCN(S(C)(=O)=O)CC1,15%,-7%,-2%,-1%[59 µM],-29%,-1
COc1ccc(C(=O)NC(=S)Nc2ccccc2N2CCOCC2)cc1[N+](=O)[O-],-7%,-11%,-2%,?,-7%,-2
CN(C)S(=O)(=O)c1cccc(NC(=O)c2ccc3c(c2)S(=O)(=O)N=C2CCCCCN23)c1,·,·,-1%,32µM*,·,·
Cc1ccc(/C=C/C(=O)Nc2nccs2)o1,?,-14%,0%,?,-18%,-1
C/C=C\C=C/C(=O)Nc1cccc(C2=NOC3(C2)C[C@@H](C(N)=O)N(C(=O)C2(C)CC2)C3)c1 (some centres not stated),20µM*,-27%,0%,?,?,0
CCN(CC)C(=O)Cn1nnc(-c2ccc(C)o2)n1,-29%,-7%,1%,4µM*,-14%,-1
Cc1ccc(OCCCN2CCCC2)c(C)c1,?,1%,0%,10µM*,4%,0
O=C(Cn1cnc2c(nc3n2CCCCC3)c1=O)Nc1ccc(F)c(Cl)c1,·,·,·,-23%[59 µM],-11%,·
Cc1nc(NC(=O)CN2CCCCC2)sc1C(=O)N(C)C,-7%,-1%,0%,79µM*,8%,1
Cn1c(=O)c([N+](=O)[O-])c(NCc2ccc3c(c2)OCO3)c2ccccc21,50µM*,-1%,-1%,·,-17%,-2
O=c1c(CCc2ccccc2)nc2cnc(Oc3ccccc3)nc2n1C[C@H]1CCCO1,-14%,·,·,3%[12.7 µM],-24%,·
COc1ccc(CCNC(=O)c2cc(Nc3ccccc3)nc3ccccc23)cc1OC,·,·,·,0%[59 µM],9%,·
Cc1cccc(N2CC(c3nc4ccccc4n3CCC3CCCCC3)CC2=O)c1 (configuration not stated),·,·,·,?,19%,·
COc1ccc(OC)c(C(=O)c2c(C)oc3cc([N+](=O)[O-])c(O)c([N+](=O)[O-])c23)c1,56µM*,-12%,-1%,?,-2%,-1
COc1ccc(N2CCN(C(CNC(=O)c3c(F)cccc3F)c3ccc4c(c3)OCO4)CC2)cc1 (configuration not stated),·,·,·,10µM*,9%,·
COc1ccccc1NC(=O)Cn1c(=O)n(-c2cccc(Cl)c2)c(=O)c2c1c1cc(C)ccc1n2C,·,·,·,-26%[59 µM],7%,·
COc1ccc2c(c1OC)C(=O)O[C@H]2C1c2c(cc3c(c2OC)OCO3)CCN1C (some centres not stated),8%,·,·,-2%[2.33 µM],2%,·
COc1ccc(-n2cccc2/C=C2\C(=N)N3N=C(c4ccco4)SC3=NC2=O)cc1,-7%,?,-3%,?,1%,-2
Cc1oc(/C=N/NC(=O)CN(c2ccccc2Cl)S(C)(=O)=O)cc1Br,-2%,-9%,0%,?,-3%,2
COC(=O)c1ccccc1NC(=O)Cn1ncc2c(C)n(Cc3ccc(F)cc3)c(C)c2c1=O,·,·,·,10%[59 µM],16%,·
CC(C)(C)c1ccc(C(=O)Nc2sc3c(c2C#N)CCC(C(C)(C)C)C3)cc1 (configuration not stated),·,·,·,4%[59 µM],-4%,·
CCOC(=O)c1cc(-c2ccc(OC)cc2)n(CCC(=O)Nc2nc3ccc(OCC)cc3s2)c1C,·,·,·,-31%[59 µM],12%,·
Cc1c(C(=O)NCCO)[n+](=O)c2ccccc2n1[O-],-13%,·,·,?,-2%,·
O=C(NNC(=O)c1ccc2nc[nH]c2c1)c1ccccc1,·,2%,0%,12%[12.7 µM],-16%,-6
CC(=O)Nc1ccc(SC[C@H](Cc2ccccc2)N2CCN(CCc3ccccc3)CCC2=O)cc1,-10%,12µM*,0%,?,?,2
SMILES,Sfp inh,PLK1 PBD block,MmCpn inh,G9a block,VDR inhibitor,CCT modulator
O=C(CSc1cn(CCNC(=O)c2ccccc2)c2ccccc12)NCc1ccco1,?,-27%,1%,40µM*,-12%,0
CC(C)NC(=O)Nc1cccc2c1O[C@H](CN(C)C(=O)NC(C)C)[C@@H](C)CN([C@H](C)CO)C2=O,·,-11%,-6%,·,3%,1
COc1ccc(C(=O)CSc2nnc(-c3cccnc3)n2Cc2ccco2)cc1,0%,-13%,-3%,50µM*,14%,1
NC(=O)CN1C(=O)NC2(CCCc3ccccc32)C1=O (configuration not stated),19%,-3%,0%,47%,8%,-1
CCCN1CCC(=NNc2ccc(S(=O)(=O)N(CC)CC)cc2[N+](=O)[O-])CC1,17%,-12%,0%,35µM*,-19%,-1
CCN1/C(=C/C=C/c2sc3ccccc3[n+]2CC)Sc2ccccc21,79µM*,12%,?,?,7.9µM*!,-2
CCCCOc1ccc(C2C(=O)N(C3CCCCC3)CC(=O)N2C2CCCCC2)cc1 (configuration not stated),·,·,·,-2%[59 µM],5%,·
COc1ccc(/C=N/N2CCN(C)CC2)cc1O,?,-10%,-1%,32µM*,-22%,0
CCCCc1cc(=O)oc2c(C)c(OCC(=O)NCC3CCC(C(=O)O)CC3)ccc12 (configuration not stated),9%,-13%,-1%,79µM*,4%,0
Cc1ccccc1CSc1ccc(-c2cccs2)nn1,·,·,·,121%[59 µM],-3%,·
CCOc1ccc(Nc2nc(Cc3nnc(SCC(=O)O)o3)cs2)cc1,45µM*,-18%,0%,50µM*,-4%,-4
O=C(CSc1ccccc1F)NCCCN1CCCC1=O,·,-11%,2%,2%[0.501 µM],-12%,0
Oc1ccc(-c2n[nH]c(=S)n2Cc2ccccc2)cc1,-9%,-20%,-13%,1.1µM*,-11%,2
COc1ccccc1C(=O)Nc1ccc2c(c1)nc1n2CCN(C2CCCCC2)C1,-5%,17µM*,-8%,32µM*,?,-2
COc1ccc(C2C(C(=O)Nc3ccc(C)cc3C)=C(C)Nc3nc(SC)nn32)cc1OC (configuration not stated),·,·,·,11%[59 µM],13%,·
COc1ccccc1Oc1nc2c(C)cccn2c(=O)c1/C=C(\C#N)c1nc2ccccc2[nH]1,·,·,·,-10%[59 µM],-11%,·
Cc1cccc(-c2nnc(C3CCN(S(=O)(=O)c4cccc(Cl)c4)CC3)o2)c1,·,·,·,3.2µM*,?,·

# Screens: PubChem BioAssay, National Center for Advancing Translational Sciences (NCATS)
